{"source": "PubChem BioAssay", "key": {"[1]": {"assay": "compounds binding Alexa647 anti-His antibody – biochemical, small-molecule microarray, 635 nm fluorescence, artefact control for SMM control protein annotation, primary screen (AID 1128);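 also: score merges feature fluorescence with signal-to-noise for each printed compound spot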", "conditions": "higher = more signal"}, "[2]": {"test_system": "Human papillomavirus type 1a E7 protein (residues 1-88)", "assay": "HPV1a E7 small-molecule binders, primary screen, biochemical, small-molecule microarray, residues 1-88, 635 nm (AID 1129)", "conditions": "small-molecule microarray binding, fluorescence 635 nm; higher = more signal"}, "[3]": {"molecular_target": "Focal adhesion kinase 1 (Homo sapiens) (UniProt Q05397)", "sequence (Q05397 whole entry, looked up)": "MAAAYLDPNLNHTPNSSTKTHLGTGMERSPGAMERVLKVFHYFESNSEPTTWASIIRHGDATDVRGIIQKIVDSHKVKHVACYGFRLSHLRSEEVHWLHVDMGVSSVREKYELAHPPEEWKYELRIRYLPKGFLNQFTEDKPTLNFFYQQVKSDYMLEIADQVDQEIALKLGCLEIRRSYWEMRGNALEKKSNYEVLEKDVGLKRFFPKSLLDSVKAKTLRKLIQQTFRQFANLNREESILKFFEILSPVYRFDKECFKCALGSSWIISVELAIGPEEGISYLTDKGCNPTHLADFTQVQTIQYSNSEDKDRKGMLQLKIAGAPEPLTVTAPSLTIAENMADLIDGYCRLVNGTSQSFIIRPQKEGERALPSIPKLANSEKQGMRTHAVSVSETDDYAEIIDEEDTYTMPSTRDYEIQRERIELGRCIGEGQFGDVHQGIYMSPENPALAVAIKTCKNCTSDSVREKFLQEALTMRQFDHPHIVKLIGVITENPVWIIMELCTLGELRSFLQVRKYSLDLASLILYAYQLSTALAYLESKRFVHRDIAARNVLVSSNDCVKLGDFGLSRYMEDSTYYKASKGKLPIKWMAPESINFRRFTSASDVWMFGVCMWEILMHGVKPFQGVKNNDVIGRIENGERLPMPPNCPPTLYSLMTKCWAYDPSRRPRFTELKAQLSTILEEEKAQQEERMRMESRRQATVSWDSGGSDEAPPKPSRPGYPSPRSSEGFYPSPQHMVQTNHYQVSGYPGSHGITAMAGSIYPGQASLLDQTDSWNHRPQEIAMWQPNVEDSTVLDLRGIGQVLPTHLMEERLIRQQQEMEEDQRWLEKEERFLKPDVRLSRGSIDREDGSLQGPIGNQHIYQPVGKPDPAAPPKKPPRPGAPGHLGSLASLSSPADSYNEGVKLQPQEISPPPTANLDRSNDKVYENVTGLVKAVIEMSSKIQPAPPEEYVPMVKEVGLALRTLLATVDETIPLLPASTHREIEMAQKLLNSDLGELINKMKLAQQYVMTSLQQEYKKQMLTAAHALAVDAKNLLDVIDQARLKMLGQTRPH", "assay": "PTK2 protein binding on printed compound slides – biochemical, small-molecule microarray, 635/667 nm fluorescence, BSA, DTT, primary screen (AID 1130);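 also: composite of spot emission at 667 nm and signal to noise over triplicate slides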", "conditions": "635 nm fluorescence, higher = more signal"}, "[4]": {"test_system": "Fibrinogen (Alexa647-labelled)", "assay": "Alexa647-fibrinogen binding to printed small molecules – biochemical, small-molecule microarray, 635/667 nm fluorescence, artefact control for SMM control-protein annotation, profiling panel (AID 1131);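 also: z-score merges 667 nm fluorescence with per-spot signal-to-noise over triplicate slides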", "conditions": "fibrinogen-A647 binding fluorescence, higher = more signal"}, "[5]": {"molecular_target": "Follistatin (Homo sapiens) (UniProt P19883)", "sequence (P19883 whole entry, looked up)": "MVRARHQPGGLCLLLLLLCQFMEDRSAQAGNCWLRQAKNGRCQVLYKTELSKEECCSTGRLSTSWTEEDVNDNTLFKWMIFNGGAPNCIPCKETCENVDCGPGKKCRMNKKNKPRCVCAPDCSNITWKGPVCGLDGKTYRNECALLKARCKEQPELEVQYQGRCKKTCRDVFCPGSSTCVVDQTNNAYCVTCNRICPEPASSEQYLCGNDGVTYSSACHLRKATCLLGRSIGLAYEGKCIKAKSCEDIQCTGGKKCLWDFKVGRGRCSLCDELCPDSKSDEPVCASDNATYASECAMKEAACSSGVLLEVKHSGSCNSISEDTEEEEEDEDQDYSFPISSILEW", "assay": "FST protein binding to printed compounds – biochemical, small-molecule microarray, 635/667 nm fluorescence, primary screen (AID 1132)", "conditions": "635 nm fluorescence, higher = more signal"}, "[6]": {"molecular_target": "Fibroblast growth factor 2 (Homo sapiens) (UniProt P09038)", "sequence (P09038 whole entry, looked up)": "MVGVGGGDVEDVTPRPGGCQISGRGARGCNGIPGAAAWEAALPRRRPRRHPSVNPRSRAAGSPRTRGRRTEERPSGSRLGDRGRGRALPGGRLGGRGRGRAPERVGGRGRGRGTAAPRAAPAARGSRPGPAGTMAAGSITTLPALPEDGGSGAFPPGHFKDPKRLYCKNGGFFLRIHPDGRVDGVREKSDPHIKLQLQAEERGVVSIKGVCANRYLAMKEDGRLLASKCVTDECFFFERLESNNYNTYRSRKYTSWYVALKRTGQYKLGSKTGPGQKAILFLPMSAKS", "assay": "basic fibroblast growth factor binding to printed compounds – biochemical, small-molecule microarray, 635/667 nm fluorescence, primary screen (AID 1133)", "conditions": "FGF2, fluorescence 635/667, higher = more signal"}, "[7]": {"assay": "JC-1 mitochondrial potential readout, lung cancer cells – cell-based, A549, JC-1 fluorescence, basal, 24 h, 100 nL, profiling panel (AID 1138);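 also: A549 lung adenocarcinoma cells under basal conditions with no added stimulus; test concentration not given here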", "conditions": "higher = more signal"}, "[8]": {"test_system": "Lefty1", "assay": "Lefty1 protein binding to printed compounds – biochemical, small-molecule microarray, 635/667 nm fluorescence, primary screen (AID 1139)", "conditions": "fluorescence 635/667, higher = more signal"}, "[9]": {"test_system": "wheat germ agglutinin (Triticum aestivum), Alexa647-labelled", "assay": "Alexa647-WGA lectin binding to printed small molecules – biochemical, small-molecule microarray, 635/667 nm fluorescence, artefact control for SMM control-protein annotation, profiling panel (AID 1140);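 also: score merges 667 nm feature emission with signal to noise over triplicate slides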", "conditions": "WGA-A647 binding, 635 nm fluorescence, higher = more signal"}, "[10]": {"molecular_target": "Luciferin 4-monooxygenase (Photinus pyralis) (UniProt P08659)", "sequence (P08659 whole entry, looked up)": "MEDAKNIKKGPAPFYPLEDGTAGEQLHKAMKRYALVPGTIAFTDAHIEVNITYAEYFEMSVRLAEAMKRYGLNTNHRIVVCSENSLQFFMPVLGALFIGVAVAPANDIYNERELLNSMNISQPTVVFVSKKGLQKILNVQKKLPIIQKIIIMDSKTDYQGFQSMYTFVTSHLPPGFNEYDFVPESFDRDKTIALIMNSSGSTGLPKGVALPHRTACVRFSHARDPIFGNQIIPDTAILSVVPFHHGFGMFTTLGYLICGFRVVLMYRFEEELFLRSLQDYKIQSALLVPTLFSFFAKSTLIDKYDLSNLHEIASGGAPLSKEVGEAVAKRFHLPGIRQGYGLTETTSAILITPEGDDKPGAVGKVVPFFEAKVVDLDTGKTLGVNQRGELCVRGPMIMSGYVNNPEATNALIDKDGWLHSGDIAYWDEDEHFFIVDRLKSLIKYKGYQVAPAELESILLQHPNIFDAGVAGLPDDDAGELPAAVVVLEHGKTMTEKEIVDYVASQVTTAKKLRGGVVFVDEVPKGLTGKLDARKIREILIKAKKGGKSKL", "assay": "inhibition of purified Photinus pyralis luciferase – biochemical, luminescence, purified enzyme, 2006 set, primary screen (AID 1141);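 also: cell-free assay with purified firefly luciferase at 100 ng per well in PBS; test concentration not given here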", "conditions": "purified firefly luciferase, SteadyGlo luminescence, 30 min; higher = more signal, called active from +8 up or from −8 down"}, "[11]": {"test_system": "Wnt5a (protein binding on small-molecule microarray)", "assay": "small molecules binding Wnt5a protein – biophysical, small-molecule microarray, 635/667 nm fluorescence, primary screen (AID 1142);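 also: fluorescence read at 667 nm with signal to noise per printed feature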", "conditions": "635 nm fluorescence, higher = more signal"}, "[12]": {"assay": "ATP-based viability of Huh7 replicon cells – cell-based, CellTiter-Glo luminescence, basal, 48 h, cytotoxicity control for HCV replication inhibitor project, primary screen (AID 1143);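 also: Huh7 hepatoma cells carrying a hepatitis C replication reporter with no stimulus; test concentration not given here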", "conditions": "higher = more signal, called active from +8 up or from −8 down"}, "[13]": {"assay": "Pseudomonas biofilm growth suppression – PAO1 strain, BacTiter-Glo luminescence, LB-PBS, primary screen (AID 1144)", "conditions": "P. aeruginosa PAO1 biofilm, 12 h, higher = more signal"}, "[14]": {"assay": "basal CRE-LacZ reporter activity in PC12 – cell-based, unstimulated, primary screen (AID 1145)", "conditions": "no forskolin, luminescence, 4.5 h, higher = more signal, called active from +8 up or from −8 down"}, "[15]": {"assay": "forskolin-driven CRE-LacZ activity in PC12 – cell-based, CRE-LacZ reporter, forskolin-stimulated, primary screen (AID 1146);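 also: beta-galactosidase reporter signal reflecting CREB driven transcription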", "conditions": "luminescence, 4.5 h, higher = more signal, called active from +8 up or from −8 down"}, "[16]": {"molecular_target": "Streptavidin (Streptomyces avidinii) (UniProt P22629)", "sequence (P22629 whole entry, looked up)": "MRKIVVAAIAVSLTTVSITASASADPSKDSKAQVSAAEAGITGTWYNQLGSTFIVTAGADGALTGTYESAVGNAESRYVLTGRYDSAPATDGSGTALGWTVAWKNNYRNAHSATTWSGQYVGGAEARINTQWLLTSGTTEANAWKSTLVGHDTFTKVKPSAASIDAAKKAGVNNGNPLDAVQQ", "assay": "compounds binding control protein streptavidin – biophysical, small-molecule microarray, 635/667 nm fluorescence, artefact control for SMM compound annotation, primary screen (AID 1147);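 also: signal reflects streptavidin binding to arrayed compounds as a control protein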", "conditions": "higher = more signal"}, "[17]": {"assay": "probe aInhba binding on compound microarray – biochemical, small-molecule microarray, 635/667 nm fluorescence, primary screen (AID 1148);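 also: score merges 667nm spot fluorescence with signal-to-noise for antibody binding to printed compounds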", "conditions": "higher = more signal"}, "[18]": {"molecular_target": "Torsin-1A (Homo sapiens) (UniProt O14656)", "sequence (O14656 whole entry, looked up)": "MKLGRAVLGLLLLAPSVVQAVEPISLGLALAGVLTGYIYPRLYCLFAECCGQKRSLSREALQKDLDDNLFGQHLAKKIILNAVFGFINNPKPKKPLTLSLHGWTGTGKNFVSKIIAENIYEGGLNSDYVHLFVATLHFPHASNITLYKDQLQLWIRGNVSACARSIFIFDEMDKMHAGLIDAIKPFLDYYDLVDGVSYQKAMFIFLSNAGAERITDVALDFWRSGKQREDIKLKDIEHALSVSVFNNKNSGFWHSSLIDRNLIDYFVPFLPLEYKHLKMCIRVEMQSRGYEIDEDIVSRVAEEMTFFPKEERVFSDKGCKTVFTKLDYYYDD", "assay": "TOR1A wild-type binding on microarray – cell lysate, small-molecule microarray, lysate, 635/667 nm, primary screen (AID 1149)", "conditions": "COS7 hTOR1A-WT lysate, 635 nm fluorescence, higher = more signal"}, "[19]": {"molecular_target": "Torsin-1A (Homo sapiens) (UniProt O14656)", "assay": "torsin A mutant lysate binding on microarrays – cell lysate, small-molecule microarray, COS7 lysate, 635/667 nm fluorescence, primary screen (AID 1150);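 also: score pools 667 nm emission and signal to noise measuring lysate protein binding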", "conditions": "COS7 hTOR1A mutant lysate, 635 nm fluorescence, higher = more signal"}, "[20]": {"test_system": "Sonic hedgehog protein (Shh)", "assay": "Sonic hedgehog microarray binding compounds – biochemical, small-molecule microarray, 635/667 nm fluorescence, primary screen (AID 1151);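 also: score combines spot fluorescence intensity with signal-to-noise across triplicate slides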", "conditions": "635 nm fluorescence, higher = more signal"}}, "note": "Activity calls are given as the source filed them. Unless noted, no rule for the calls is given here."}
{"smiles": "CN(C)C(=O)[C@@]1(CCS(=O)(=O)c2ccccc2)N=C(c2ccc(OCCCO)cc2)O[C@H]1c1ccccc1CN=[N+]=[N-]", "values": [{"measurement": "composite z-score", "setting": "[1]", "value": 1.78}, {"measurement": "composite z-score", "setting": "[2]", "value": 1.25}, {"measurement": "composite z-score", "setting": "[3]", "value": 0.642}, {"measurement": "composite z-score", "setting": "[4]", "value": 1.06}, {"measurement": "composite z-score", "setting": "[5]", "value": 0.871}, {"measurement": "composite z-score", "setting": "[6]", "value": 0.513}, {"measurement": "z-score", "setting": "[7]", "value": -0.0571}, {"measurement": "composite z-score", "setting": "[8]", "value": 0.49}, {"measurement": "composite z-score", "setting": "[9]", "value": 0.915}, {"measurement": "z-score", "setting": "[10]", "value": "0.628 (inactive)"}, {"measurement": "composite z-score", "setting": "[11]", "value": 0.909}, {"measurement": "z-score", "setting": "[12]", "value": "-3.95 (inactive)"}, {"measurement": "z-score", "setting": "[13]", "value": "-0.873 (inactive)"}, {"measurement": "z-score", "setting": "[14]", "value": "-0.151 (inactive)"}, {"measurement": "z-score", "setting": "[15]", "value": "-0.607 (inactive)"}, {"measurement": "composite z-score", "setting": "[16]", "value": 1.13}, {"measurement": "composite z-score", "setting": "[17]", "value": 0.148}, {"measurement": "composite z-score", "setting": "[18]", "value": 1.07}, {"measurement": "composite z-score", "setting": "[19]", "value": 0.351}, {"measurement": "composite z-score", "setting": "[20]", "value": 0.159}]}
{"smiles": "O=C(C=C(CC(O)c1cccc(Cl)c1)OCCF)OCCF", "note": "(stereo not given)", "values": [{"measurement": "composite z-score", "setting": "[1]", "value": -0.144}, {"measurement": "composite z-score", "setting": "[2]", "value": -1.59}, {"measurement": "composite z-score", "setting": "[3]", "value": -0.401}, {"measurement": "composite z-score", "setting": "[4]", "value": -1.35}, {"measurement": "composite z-score", "setting": "[5]", "value": -0.885}, {"measurement": "composite z-score", "setting": "[6]", "value": -0.576}, {"measurement": "z-score", "setting": "[7]", "value": 0.0691}, {"measurement": "composite z-score", "setting": "[8]", "value": -0.94}, {"measurement": "composite z-score", "setting": "[9]", "value": -0.442}, {"measurement": "z-score", "setting": "[10]", "value": "0.364 (inactive)"}, {"measurement": "composite z-score", "setting": "[11]", "value": -0.234}, {"measurement": "z-score", "setting": "[12]", "value": "-3.1 (inactive)"}, {"measurement": "z-score", "setting": "[13]", "value": "0.117 (inactive)"}, {"measurement": "z-score", "setting": "[14]", "value": "0.481 (inactive)"}, {"measurement": "z-score", "setting": "[15]", "value": "-0.722 (inactive)"}, {"measurement": "composite z-score", "setting": "[16]", "value": -0.0847}, {"measurement": "composite z-score", "setting": "[17]", "value": -0.267}, {"measurement": "composite z-score", "setting": "[18]", "value": -0.489}, {"measurement": "composite z-score", "setting": "[19]", "value": -0.167}, {"measurement": "composite z-score", "setting": "[20]", "value": -0.335}]}
{"smiles": "COCC(=C=CC[C@@H](O)c1ccccc1OCCO)C[C@@H](O)c1ccccn1", "values": [{"measurement": "composite z-score", "setting": "[1]", "value": -0.415}, {"measurement": "composite z-score", "setting": "[2]", "value": 0.845}, {"measurement": "composite z-score", "setting": "[3]", "value": 0.287}, {"measurement": "composite z-score", "setting": "[4]", "value": -0.853}, {"measurement": "composite z-score", "setting": "[5]", "value": 0.968}, {"measurement": "composite z-score", "setting": "[6]", "value": 0.466}, {"measurement": "z-score", "setting": "[7]", "value": -0.00359}, {"measurement": "composite z-score", "setting": "[8]", "value": 0.913}, {"measurement": "composite z-score", "setting": "[9]", "value": 0.293}, {"measurement": "z-score", "setting": "[10]", "value": "-0.578 (inactive)"}, {"measurement": "composite z-score", "setting": "[11]", "value": 0.088}, {"measurement": "z-score", "setting": "[12]", "value": "-0.202 (inactive)"}, {"measurement": "z-score", "setting": "[13]", "value": "1.2 (inactive)"}, {"measurement": "z-score", "setting": "[14]", "value": "1.99 (inactive)"}, {"measurement": "z-score", "setting": "[15]", "value": "-0.465 (inactive)"}, {"measurement": "composite z-score", "setting": "[16]", "value": -0.0795}, {"measurement": "composite z-score", "setting": "[17]", "value": 0.0737}, {"measurement": "composite z-score", "setting": "[18]", "value": 0.162}, {"measurement": "composite z-score", "setting": "[19]", "value": 0.679}, {"measurement": "composite z-score", "setting": "[20]", "value": 1.89}]}
{"smiles": "COc1ccc(C#Cc2ccc3c(c2)[C@]2(C(=O)N3)[C@H](C(N)=O)[C@H]3C(=O)O[C@H](c4ccccc4)[C@H](c4ccccc4)N3[C@@H]2c2ccc(O)cc2)cc1", "values": [{"measurement": "composite z-score", "setting": "[1]", "value": 1.69}, {"measurement": "composite z-score", "setting": "[2]", "value": 1.22}, {"measurement": "composite z-score", "setting": "[3]", "value": 1.6}, {"measurement": "composite z-score", "setting": "[4]", "value": 0.844}, {"measurement": "composite z-score", "setting": "[5]", "value": 0.658}, {"measurement": "composite z-score", "setting": "[6]", "value": 0.717}, {"measurement": "z-score", "setting": "[7]", "value": -1.4}, {"measurement": "composite z-score", "setting": "[8]", "value": 0.339}, {"measurement": "composite z-score", "setting": "[9]", "value": 0.317}, {"measurement": "z-score", "setting": "[10]", "value": "0.734 (inactive)"}, {"measurement": "composite z-score", "setting": "[11]", "value": 0.138}, {"measurement": "z-score", "setting": "[12]", "value": "-4.69 (inactive)"}, {"measurement": "z-score", "setting": "[13]", "value": "-0.755 (inactive)"}, {"measurement": "z-score", "setting": "[14]", "value": "-0.465 (inactive)"}, {"measurement": "z-score", "setting": "[15]", "value": "-0.332 (inactive)"}, {"measurement": "composite z-score", "setting": "[16]", "value": 0.214}, {"measurement": "composite z-score", "setting": "[17]", "value": -0.128}, {"measurement": "composite z-score", "setting": "[18]", "value": 0.369}, {"measurement": "composite z-score", "setting": "[19]", "value": 1.03}, {"measurement": "composite z-score", "setting": "[20]", "value": 0.794}]}
